# According to ChEMBL document CHEMBL4296182, “CO-ADD screening of NIH NCI Diversity Set V”:
# For part of these data: Entries with a potency or affinity are not part of this list.
# Assays:
# Staphylococcus aureus = experiment: Antibacterial activity against Staphylococcus aureus MRSA ATCC 43300 (CO-ADD:GP_020); MIC in CAMBH media using NBS plates, by Resazurin F(560/590); format: functional; conditions: Concentration 20 uM, ASSAY_TEST Inhibition of Bacterial Growth, detection method Resazurin, Fluorescence (ex560/em590), MEDIA CAMHB, plate type 384well, CORNING #3640, time 18 hr
# Acinetobacter baumannii = experiment: Antibacterial activity against Acinetobacter baumannii ATCC 19606 (CO-ADD:GN_034); MIC in CAMBH media using NBS plates, by Resazurin F(560/590); format: functional; conditions: Concentration 20 uM, ASSAY_TEST Inhibition of Bacterial Growth, detection method Resazurin, Fluorescence (ex560/em590), MEDIA CAMHB, plate type 384well, CORNING #3640, time 18 hr
# Escherichia coli = experiment: Antibacterial activity against Escherichia coli ATCC 25922 (CO-ADD:GN_001); MIC in CAMBH media using NBS plates, by Resazurin F(560/590); format: functional; conditions: Concentration 20 uM, ASSAY_TEST Inhibition of Bacterial Growth, detection method Resazurin, Fluorescence (ex560/em590), MEDIA CAMHB, plate type 384well, CORNING #3640, time 18 hr
# Klebsiella pneumoniae = conditions: Concentration 20 uM; ASSAY_TEST Inhibition of Bacterial Growth; detection method Absorption (OD600); MEDIA CAMHB; plate type 384well; NBS; CORNING #3640; time 18 hr
# Candida albicans = conditions: 20 µM
# Cryptococcus neoformans = conditions: Concentration 20 uM; ASSAY_TEST Inhibition of Fungal Growth; detection method Resazurin; Absorption (OD600-OD570); plate type 384well; NBS; CORNING #3640
Compound,Inhibition (Staphylococcus aureus) [%],Inhibition (Acinetobacter baumannii) [%],Inhibition (Escherichia coli) [%],Inhibition (Klebsiella pneumoniae) [%],Inhibition (Candida albicans) [%],Inhibition (Cryptococcus neoformans) [%]
COc1ccc2c(c1)NP(=S)(Oc1ccccc1)N2 (configuration not stated),-0.02,7.67,-4.02,16.19,18.7,0.61
NC(=O)c1ccc(C(=O)Nc2ccc([As](=O)(O)O)cc2)cc1,11.66,7.33,15.44,11.59,-0.15,-8.21
COc1cccc2c1C(=O)c1c(O)c3c(c(O)c1C2=O)C[C@@](O)(/C(C)=N\O)C[C@@H]3OC1CC(N)C(O)C(C)O1.Cl (some centres not stated),-16.23,-1.97,2.23,11.93,-6.16,-5.57
FCCN(CCF)c1cccc(Cl)c1,3.32,-11.77,4.68,20.4,0.87,-7.02
CCN(CC)c1ccc(C=C2C(=O)NC(=S)NC2=O)cc1,-20.45,-4.05,-18.35,3.93,19.4,12.5
C[C@H]1CC[C@H]2NCCN[C@H]2C1,3.35,-12.82,14.31,13.98,0.84,-10.77
[Cl-].c1ccc(-c2nn(-c3ccccc3)[n+](-c3ccccc3)n2)cc1 [TETRAZOLIUM RED],-10.8,-19.48,7.25,5.91,0.89,-6.85
O=C1N(c2nncs2)CCN1[N+](=O)[O-],11.64,7.25,7.74,10.14,2.04,-14.15
Cc1cc(OCCN2CC2)c2ccccc2n1,14.36,-8.46,11.83,5.11,-2.14,-8.85
C1CC2NCCC3NCCC(N1)N32 (configuration not stated),9.55,-9.44,11.78,14.06,-0.83,-3.22
O=c1nc(C(F)(F)C(F)(F)C(F)(F)F)[nH]o1,8.37,8.1,-1.78,12.08,3.43,-2.86
C=C1C/C(=C/C)C(=O)O[C@@H]2CCN3CC=C(COC(=O)[C@]1(C)O)[C@H]23 [SENECIPHYLLINE],11.97,-14.61,-0.27,22.67,-1.29,-12.96
CC(=O)O.CCC(N)Cc1c[nH]c2ccccc12 (configuration not stated) [ETRYPTAMINE ACETATE],10.71,-7.1,6.98,14.32,2.48,-7.72
COc1ccc(CCNC2(C#N)CCCCC2)cc1OC,2.96,-11.77,4.72,9.13,2.4,-6.07
COc1ccc(OC(=O)Nc2ccc([N+](=O)[O-])cc2OC)cc1,18.29,11.17,1.72,8.07,-1.5,-6.88
O=C(Nc1ccc(F)cc1)Oc1cccnc1O,10.32,2.12,1.72,11.14,5.85,-4.36
CC(C)(C)c1cc(C=C(C#N)C#N)cc(C(C)(C)C)c1O [TYRPHOSTIN A9],-5.13,-9.85,13.03,23.47,14.2,6.62
CCOP(=O)(OCC)/C(C#N)=C/c1ccc(-c2ccc(F)cc2F)o1,7.13,-5.44,9.56,5.2,10.3,-6.44
O=S(=O)(F)c1ccc2nc(-c3cccc(Sc4ccccc4)c3)cc(Cl)c2c1,0.33,-14.47,10.15,9.08,7.93,-2.04
Nc1nc(N)c2cnnn2n1,-6.46,-8.05,-17.28,8.25,5.35,23.1
CC12CCC3C(CCC4Cc5[nH]c6ccccc6c5CC43C)C1CCC2O (configuration not stated),-0.19,-0.61,16.15,10.81,-1.61,-15.22
Cc1ccccc1NC(=O)Oc1cccc(OC(=O)c2ccccc2)c1,23.15,5.34,4.68,11.95,0.43,-5.38
O=[As](O)(O)c1ccc(/N=N/c2ccc(O)cc2)cc1,-11.42,-13.35,0.89,15.09,7.76,-3.57
CCC1CN1P1(=O)OCC(C)([N+](=O)[O-])CO1 (configuration not stated),-8.05,-16.64,2.35,8.08,0.16,0.43

Compound,Inhibition (Staphylococcus aureus) [%],Inhibition (Acinetobacter baumannii) [%],Inhibition (Escherichia coli) [%],Inhibition (Klebsiella pneumoniae) [%],Inhibition (Candida albicans) [%],Inhibition (Cryptococcus neoformans) [%]
CN(C)P(=O)(N(C)C)N1CC1,13.5,-2.37,15.32,12.98,-1.16,-11.15
CNC(=O)Oc1c(O)ccnc1C,3.2,-15.53,4.87,2.24,5.45,-9.19
CC(=O)Nc1ccc([As](=O)(O)c2ccc([N+](=O)[O-])cc2)cc1,12.11,8.34,-3.43,10.87,-1.88,0.38
CCN1CC2C3CCC(C)(O3)C2C1 (configuration not stated),2.81,-6.99,12.74,12.11,0.39,-3.82
CC12CCC3C(CC=C4CC(O)CCC43C)C1C/C(=C\N1CCCC1)C2=O (configuration not stated),1.08,21.07,1.6,23.67,-3.81,-14.08
CN1C2CCC1[C@@H](COC(=O)c1ccccc1)[C@@H](O)C2 (some centres not stated),0.35,15.38,-10.56,17.19,4.47,-7.25
N#CC12CNCC1CN=N2 (configuration not stated),10.47,1.05,-13.15,8.95,1.04,19.07
CN1CCC2(O)OCCCC2C1 (configuration not stated),3.54,-13.99,3.03,26.78,1.09,3.57
COc1cc(OC)cc(C2(C#N)CCN(C)CC2)c1,3.06,10.25,-15.21,17.67,8.63,25.01
c1cncc(C2Nc3cccc4cccc(c34)N2)c1,-23.65,-11.45,-11.57,4.78,10.3,30.98
C[C@H]1[C@H](C)N1CC(O)Cn1ccnc1[N+](=O)[O-] (some centres not stated),3.93,7.84,-2.75,19.25,3.06,-3.91
c1cnc2c(c1)ccc1ncccc12,9.5,-5.64,9.97,12.45,0.86,-4.19
Cc1ncc([N+](=O)[O-])n1CCOC(N)=O [BAMNIDAZOLE],2.14,-5.43,15.41,2.21,2.39,7.78
c1cc(C2N3CCCN2CC3)ccn1 (configuration not stated),15.5,-12.77,15.45,9,-1.44,-3.06
Cc1c(C(=O)c2ccccc2)c2ccccc2n1C,14.29,-0.59,13.79,4.42,1.53,-16.28
C[C@]12CC[C@@H]3c4ccc(OC(=O)N(CCCl)CCCl)cc4CC[C@H]3[C@@H]1CC[C@@H]2O [ESTRAMUSTINE],12.2,-4.55,-3.6,12.05,11,-2.85
O=C1N[C@H]2[C@H](O)[C@H](O)[C@@H](O)[C@H](O)[C@@H]2c2cc3c(c(O)c21)OCO3 [PANCRATISTATIN],12.72,6.17,0.6,1.56,0.06,-14.69
CC(C)OC1CCCC(O)C1CC(=O)O (configuration not stated),1.66,-13.22,6.88,-1.53,-0.2,-7.06
Cc1nc(C)c(C(=O)N/N=C/c2ccc(N(CCCl)CCCl)cc2)s1,4.54,12.95,1.76,6.18,-1.16,-8.81
C(=C\c1ccncc1)/c1ccncc1,-0.23,-2.33,7.13,5.66,-2.45,-3.12
CCC1CN1P(=O)(Oc1ccc(Cl)cc1)N1CC1CC (configuration not stated),5.27,-3.62,11.85,2.63,4.31,-4.87
O=P(OC1=CCCCC1)(c1ccccc1)c1ccccc1,2.77,-7.09,6.17,9.43,4.11,-2.72
NC=C1C(=O)N(c2ccccc2)C(=O)N(c2ccccc2)C1=O,-9.39,5.08,6.01,10.61,0.46,-6.24
